Experimental data as given in PubChem BioAssay (EPA / NIEHS).
Activity calls are given as the source filed them. The calls were made as follows: active = hit-call score of the fitted dose curve at least 0.9, where 1 is the maximum; inactive = score below 0.9.

Tests used:
[1] = target: Nuclear respiratory factor 1 (Homo sapiens) (UniProt Q16656); assay: ATG_NRF1_CIS: Attagene CIS-FACTORIAL HepG2 Assay for human Nuclear Respiratory Factor 1 (NRF1) Orphan Gene (AID 2282987); conditions: HepG2 NRF1 cis-element reporter, Attagene multiplex; actives raise or lower the signal
Sequence of Nuclear respiratory factor 1 (Homo sapiens) (Q16656 whole entry, looked up): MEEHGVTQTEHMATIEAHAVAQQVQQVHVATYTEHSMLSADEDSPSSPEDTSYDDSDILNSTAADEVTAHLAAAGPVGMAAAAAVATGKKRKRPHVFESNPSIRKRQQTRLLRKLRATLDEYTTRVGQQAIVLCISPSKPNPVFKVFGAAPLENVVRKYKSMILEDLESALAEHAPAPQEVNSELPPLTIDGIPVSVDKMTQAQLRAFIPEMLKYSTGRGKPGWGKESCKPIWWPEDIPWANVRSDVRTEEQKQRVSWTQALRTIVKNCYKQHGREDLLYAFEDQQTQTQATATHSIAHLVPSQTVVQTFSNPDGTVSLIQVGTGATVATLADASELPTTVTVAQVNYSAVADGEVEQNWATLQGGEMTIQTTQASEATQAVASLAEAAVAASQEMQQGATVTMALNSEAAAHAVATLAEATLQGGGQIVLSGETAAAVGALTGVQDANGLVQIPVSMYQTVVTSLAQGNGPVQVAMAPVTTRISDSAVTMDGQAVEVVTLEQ
Procedure, shortened: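 HepG2 cells transiently transfected with multiple cis-regulated reporter units, exposed 24 h. Reporter mRNAs measured by RT-PCR, fluorescent labelling, HpaI digestion and capillary electrophoresis; bidirectional fitting against DMSO.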

[2] = ATG_NFI_CIS: Attagene CIS-FACTORIAL HepG2 Assay for human Nuclear Factor I (NFI) (AID 2282989); conditions: HepG2 cis-regulatory reporter, NFI response element transcription; actives raise or lower the signal
Procedure, shortened: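 Cells: human liver HepG2, transiently transfected with promoter-regulated reporter transcription units. Exposure 24 h. Detection: fluorescent RT-PCR products separated by capillary electrophoresis, normalised to DMSO negative control.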

[3] = target: Myc proto-oncogene protein (Homo sapiens) (UniProt P01106); assay: ATG_Myc_CIS: Attagene CIS-FACTORIAL HepG2 Assay for human Myelocytomatosis (Myc) Proto-Oncogene Transcription Factor (AID 2282990); conditions: HepG2, Attagene cis-reporter transcription factor activity; actives raise or lower the signal
Sequence of Myc proto-oncogene protein (Homo sapiens) (P01106 whole entry, looked up): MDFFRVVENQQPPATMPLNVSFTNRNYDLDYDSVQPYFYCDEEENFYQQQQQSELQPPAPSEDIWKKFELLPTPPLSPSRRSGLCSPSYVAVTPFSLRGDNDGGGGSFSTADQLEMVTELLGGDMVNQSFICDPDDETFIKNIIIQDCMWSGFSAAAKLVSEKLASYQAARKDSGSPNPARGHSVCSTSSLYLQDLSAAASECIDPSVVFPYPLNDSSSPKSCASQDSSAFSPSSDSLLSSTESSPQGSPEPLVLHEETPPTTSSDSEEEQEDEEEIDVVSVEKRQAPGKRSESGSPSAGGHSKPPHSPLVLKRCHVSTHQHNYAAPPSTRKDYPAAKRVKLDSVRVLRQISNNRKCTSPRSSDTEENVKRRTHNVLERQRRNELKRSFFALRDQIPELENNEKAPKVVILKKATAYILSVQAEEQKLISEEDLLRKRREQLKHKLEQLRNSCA
Procedure, shortened: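 HepG2 cells transiently transfected with multiple cis-promoter-driven reporter transcription units, so endogenous TF activity is read. After 24 h compound exposure, reporter mRNA was quantified by RT-PCR, 6-FAM labelling, HpaI digestion and capillary electrophoresis; bidirectional fit versus DMSO.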

[4] = ATG_NF_kB_CIS: Attagene CIS-FACTORIAL HepG2 Assay for human Nuclear Factor Kappa B (NF-kB) (AID 2282991); conditions: HepG2 Attagene cis-factorial NF-kB reporter mRNA; actives raise or lower the signal
Procedure, shortened: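 HepG2 cells transfected with cis-promoter-driven reporter units, so endogenous transcription factor activity is measured. Reporter mRNA quantified 24 h after dosing by RT-PCR and capillary electrophoresis, with bidirectional fitting against DMSO.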

[5] = ATG_NRF2_ARE_CIS: Attagene CIS-FACTORIAL HepG2 Assay for human Nuclear Factor Erythroid 2 Related Factor 2 (NFR2) response to Antioxidant Response Elements (ARE) (AID 2282992); conditions: HepG2 Attagene ARE/NRF2 reporter, transcription factor activity; actives raise or lower the signal;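 as to AC50: reporter mRNA level measured by RT-PCR and capillary electrophoresis fluorescence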
Procedure, shortened: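 Transient MRTU transfection of HepG2; 24 h compound exposure; TriZol RNA, RT with oligo(dT), PCR, 6-FAM primer extension, HpaI cut, CE. Bidirectional fit vs DMSO.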

[6] = ATG_Oct_MLP_CIS: Attagene CIS-FACTORIAL HepG2 Assay for human Octamer-Binding Transcription Factor (Oct) (AID 2282993); conditions: HepG2 Attagene cis-factorial Oct reporter, mRNA; actives raise or lower the signal
Procedure, shortened: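 HepG2, transient MRTU transfection, cis promoter elements; 24 h dosing; RT-PCR/CE fluorescence read-out of reporter mRNA; fit both directions vs DMSO.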

[7] = BSK_3C_TissueFactor: BioMAP Diversity Plus: 3C Assay for Tissue Factor Biomarker Activity (AID 2282997); conditions: BioMAP 3C HUVEC, tissue factor biomarker readout; actives raise or lower the signal
Procedure, shortened: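 Endothelial monolayers (human umbilical vein, primary) are dosed, incubated 24 h, and assayed for Tissue Factor by ELISA; DMSO serves as negative control for bidirectional fitting.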

[8] = BSK_3C_uPAR: BioMAP Diversity Plus: 3C Assay for Urokinase-type plasminogen activator receptor (uPAR) Biomarker Activity (AID 2282998); conditions: BioMAP 3C HUVEC, uPAR biomarker ELISA; actives raise or lower the signal
Procedure, shortened: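 A multiplexed primary-cell system built on human umbilical vein endothelium was used, with chemical present for 24 h before reading. Cell-surface uPAR was detected by ELISA; signal change in either direction counted against DMSO.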

[9] = BSK_3C_VCAM1: BioMAP Diversity Plus: 3C Assay for Vascular cell adhesion molecule 1 (VCAM1) Biomarker Activity (AID 2282999); conditions: BioMAP 3C HUVEC, VCAM1 ELISA, cytokine-stimulated; actives raise or lower the signal
Procedure, shortened: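 Human umbilical vein endothelial cells were dosed with compound for 24 h, after which cell-surface VCAM-1 was quantified by ELISA. Bidirectional curve fitting used DMSO as negative control and activity baseline.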

[10] = target: Cellular tumor antigen p53 (Homo sapiens) (UniProt P04637); assay: ATG_p53_CIS: Attagene CIS-FACTORIAL HepG2 Assay for human p53 Transcription Factor (AID 2282994); conditions: HepG2 p53 cis-element reporter, Attagene mRNA; actives raise or lower the signal
Sequence of Cellular tumor antigen p53 (Homo sapiens) (P04637 whole entry, looked up): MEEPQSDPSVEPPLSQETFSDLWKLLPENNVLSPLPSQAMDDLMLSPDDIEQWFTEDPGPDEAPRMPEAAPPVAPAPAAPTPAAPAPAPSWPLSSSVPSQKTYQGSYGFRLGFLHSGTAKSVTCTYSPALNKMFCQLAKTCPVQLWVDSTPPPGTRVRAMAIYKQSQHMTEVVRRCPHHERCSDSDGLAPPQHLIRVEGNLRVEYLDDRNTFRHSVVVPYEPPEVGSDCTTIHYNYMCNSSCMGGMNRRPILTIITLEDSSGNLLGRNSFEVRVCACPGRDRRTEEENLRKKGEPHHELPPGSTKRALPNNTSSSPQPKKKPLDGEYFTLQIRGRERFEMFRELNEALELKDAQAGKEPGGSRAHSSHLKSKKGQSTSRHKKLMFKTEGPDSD
Procedure, shortened: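 HepG2, transient MRTU transfection (cis promoter elements, endogenous TFs); 24 h dosing; RNA isolation, RT-PCR, 6-FAM primer extension, HpaI digest, CE fluorescence; bidirectional fit vs DMSO.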

Measured: AC50

Nc1ccccc1N
inactive: [1] | [3] | [4] | [7]
active: [2] 46.1 µM | [5] 9.26 µM | [6] 29 µM | [8] 4.58 µM | [9] 11 µM

CC1=C(/C=C/C(C)=C/C=C/C(C)=C/CO)C(C)(C)CCC1
active: [3] 139 µM | [5] 44.2 µM | [9] 33 µM
not listed: [10]
inactive: all other assays above

CC1(C)CC(N=C=O)CC(C)(CN=C=O)C1 (configuration not stated)
not listed: [10]
inactive: all other assays above

Cc1ccc(C(C)C)c(O)c1
active: [5] 100 µM | [7] 1.38 µM
not listed: [10]
inactive: all other assays above

CCc1c(C(=O)NN2CCCCC2)nn(-c2ccc(Cl)cc2Cl)c1-c1ccc(Br)cc1
active: [1] 7.79 µM | [5] 1.53 µM | [7] 11.7 µM | [8] 6.7 µM | [9] 11.1 µM
inactive: all other assays above

C=CCOC(=O)c1ccccc1C(=O)OCC=C
active: [5] 27.2 µM
inactive: all other assays above

COc1cc(/C=C/C(=O)CC(=O)/C=C/c2ccc(O)c(OC)c2)ccc1O
active: [2] 33.4 µM | [5] 8.71 µM | [6] 33.4 µM | [10] 50.2 µM
inactive: [1] | [3]

Cc1ccccc1Cl
not listed: [4]
inactive: all other assays above

NCC1(Cc2noc(=O)[nH]2)CCCCC1
inactive: all assays above

CC(C)c1ccc(C(=O)N=C(N)N)cc1S(C)(=O)=O
inactive: all assays above

c1cc(-c2ccncc2)ccn1
not listed: [10]
inactive: all other assays above

CNC(=O)[C@H]1O[C@@H](n2cnc3c(NCc4cc(Cl)ccc4OCc4cc(C)no4)ncnc32)[C@H](O)[C@@H]1N
not listed: [10]
inactive: all other assays above

Cc1ccc(C)c(C)c1
inactive: all assays above

C1CCC(SSC2CCCCC2)CC1
active: [2] 161 µM | [5] 75.5 µM | [7] 20 µM | [9] 26.5 µM
inactive: all other assays above

Cc1ccc(N(C)C)cc1
not listed: [4]
inactive: all other assays above

CC1(C)NC(=O)NC1=O
inactive: all assays above

CCCCCC(=O)O
inactive: all assays above

Cc1ccc2ncccc2c1
not listed: [10]
inactive: all other assays above

Clc1cc(Cl)c(Cl)cc1Cl
active: [7] 6.33 µM
not listed: [10]
inactive: all other assays above

Cc1ccc(C)c(O)c1C
not listed: [10]
inactive: all other assays above

COC(=O)c1ccc(O)cc1
inactive: all assays above

Nc1nc(N)c2nc(CNc3ccc(C(=O)N[C@@H](CCC(=O)O)C(=O)O)cc3)cnc2n1
not listed: [10]
inactive: all other assays above

Cc1nc(C)nc(N2C[C@@H](C)N(c3ccnc([C@@H](C)O)n3)[C@@H](C)C2)n1
active: [8] 12.9 µM
inactive: all other assays above

COc1ccc(S(=O)(=O)N2C(=O)[C@@](c3ccccc3OC)(N3C[C@H](O)C[C@H]3C(=O)N(C)C)c3cc(Cl)ccc32)c(OC)c1
active: [6] 38 µM | [10] 49.7 µM | [8] 20 µM | [9] 28.8 µM
not listed: [4]
inactive: all other assays above

COc1cccc2c1C(=O)c1c(O)c3c(c(O)c1C2=O)C[C@@](O)(C(=O)CO)C[C@@H]3O[C@H]1C[C@H](N)[C@H](O)[C@H](C)O1
active: [3] 2.48 µM | [5] 1.56 µM | [6] 0.719 µM | [10] 2.24 µM
inactive: [1] | [2]

Cc1cccc(Nc2cc(Cl)nc(SCC(=O)O)n2)c1C
inactive: all assays above

CN1CCN(Cc2cc(-c3ccc4[nH]c(=O)oc4c3)co2)[C@@H](c2ccc(F)cc2)C1
active: [4] 8.72 µM | [5] 61.4 µM | [6] 45.4 µM | [8] 26.7 µM
not listed: [10]
inactive: all other assays above

CC(C)(C)c1cc(O)c(C(C)(C)C)cc1O
inactive: [4] | [8]
active: [1] 162 µM | [2] 30.6 µM | [3] 114 µM | [5] 30.5 µM | [6] 33 µM | [7] 7.03 µM | [9] 9.79 µM

Nc1ccc(S(=O)(=O)c2ccc(N)cc2)cc1
not listed: [10]
inactive: all other assays above

Cc1oc(-c2ccccc2)nc1CCOc1cccc2c1ccn2CCC(=O)O
active: [5] 31.4 µM
not listed: [4]
inactive: all other assays above

O=[N+]([O-])C(CO)(CO)CO
not listed: [4]
inactive: all other assays above

CCCCCCCCCCCCCO
active: [5] 57.4 µM | [7] 33.1 µM | [8] 33.7 µM | [9] 35.6 µM
not listed: [4]
inactive: all other assays above

CCCCCCCCCCC
not listed: [4]
inactive: all other assays above

O=C(OCCCCCOC(=O)c1ccccc1)c1ccccc1
not listed: [4]
inactive: all other assays above

CN[C@H]1CC[C@@H](c2ccc(Cl)c(Cl)c2)c2ccc(S(N)(=O)=O)cc21
active: [7] 33.4 µM | [8] 14.3 µM | [9] 30.4 µM
not listed: [4]
inactive: all other assays above

CCNc1cccc(C)c1
not listed: [4]
inactive: all other assays above

CC(CO)OC(C)CO (configuration not stated) (tested in a mixture with another compound)
not listed: [4]
inactive: all other assays above

CCCCOC(=O)CCCCCCCCC(=O)OCCCC
active: [10] 156 µM
not listed: [4]
inactive: all other assays above

CCOC(=O)C(C)(C)Oc1ccc(Cl)cc1
not listed: [4]
inactive: all other assays above

Cc1ccc(Cl)cc1
not listed: [4]
inactive: all other assays above

CC(=O)OC/C=C(\C)CCC=C(C)C
not listed: [4]
inactive: all other assays above

COc1ccc2c(c1)c(CC(=O)O)c(C)n2C(=O)c1ccc(Cl)cc1
not listed: [4]
inactive: all other assays above

CNCc1cc(F)ccc1Oc1ccc(Cl)c(Cl)c1
active: [7] 12.5 µM | [8] 30.9 µM
not listed: [4]
inactive: all other assays above
